Experimental findings from PubChem BioAssay are described below.

Records with an inconclusive call do not appear. Activity calls are given as the source filed them.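 The calls were made as follows, unless noted: active = differentiation response of at least 50%, scaled between solvent and reference control, from cells with both markers; inactive = the rest.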

Assay [1] is described as follows: yeast TOR pathway RPL19A-GFP modulators, primary screen, cell-based, S. cerevisiae, multiplex flow cytometry (AID 1862; in the data active = percent of DMSO control GFP below about 86%;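 also: lower values mimic rapamycin by blocking the RPL19A rise seen in DMSO cells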). The conditions noted are these: S. cerevisiae RPL19A-GFP strain, flow cytometry fluorescence, 3 h; at 10 µM; stronger effect = lower value. On the technique in general: In flow cytometry, cells or beads pass a laser one at a time.
The nature of assay [2]: modulators of MEP2-GFP levels in yeast, primary screen, S. cerevisiae, multiplex flow cytometry (AID 1867;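 active = GFP response, as percent of the DMSO control, above the screen-wide mean plus 3 SD, about 139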;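 also: median GFP channel fluorescence of barcode-gated MEP2-GFP cells measured by flow cytometry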). The conditions noted are these: S. cerevisiae MEP2-GFP strain, 3 h, at 10 µM, stronger effect = higher value, 100% means same as DMSO wells.
Assay [3] is described as follows: modulators of CIT2-GFP expression in yeast, primary screen, S. cerevisiae, GFP fusion, multiplex flow cytometry (AID 1870;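 active = percent response above a set limit, the screen-wide mean plus 3 SD, cut at about 130% in these data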;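 also: barcoded CIT2-GFP strain pooled with four other GFP strains with rapamycin as positive control; median GFP fluorescence per well over plate mean of DMSO wells so 100% = DMSO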). The conditions noted are these: 3 h, at 10 µM, stronger effect = higher value.
The nature of assay [4]: modulators of LAP4-GFP expression in yeast, primary screen, S. cerevisiae, multiplex flow cytometry (AID 1873;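 active = GFP signal, as percent of the solvent control, above the screen mean plus 3 SD, about 149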). The conditions noted are these: 3 h, at 10 µM, stronger effect = higher value.
A short description of assay [5]: modulators of AGP1-GFP expression in yeast TOR pathway, primary screen, cell-based, multiplex flow cytometry, S. cerevisiae (AID 1887;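 active = GFP signal above the screen-wide mean plus 3 SD, that is over about 124.5% of the solvent control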;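 also: AGP1-GFP fusion strain of S. cerevisiae within a five-strain barcoded multiplex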). The conditions noted are these: 3 h, at 10 µM, stronger effect = higher value.
Assay [6] can be described thus: inhibitors of CD8+ T cell-vesicle binding, pilot screen, LFA-1/ICAM-1 modulator project, MLPCN validation set, flow cytometry (AID 2523;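 active = response below a set limit, under 55% cells CD8-positive and vesicle-bound, and CD8 cells' 90th-percentile brightness under 279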;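 as to vesicle binding response: mean PE anti-B7-1 fluorescence of CD8+ cells relative to row control; 100% = QL9-loaded vesicles with DMSO vehicle in the same plate row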). The conditions noted are these: 2C mouse CD8+ T cells, at 7 µM, stronger effect = lower value; double positive events: measured here: CD8+/vesicle+ event percentage.
Assay [7] deals with Integrin beta-1 (Homo sapiens) + Integrin alpha-4 (Homo sapiens) (UniProt P13612+P05556). Put plainly: inhibition of HUTS-21 binding to VLA-4, pilot screen, VLA-4 allosteric modulator project, U937 cells, HUTS-21 mAb, flow cytometry, validation set (AID 2674;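 active = inhibition above 50%, about 3 SD of the validation set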;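 also: antibody binding induced by the VLA-4 ligand LDV present at three times its Kd; 0% = LDV ligand with antibody and no compound and 100% = antibody without LDV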). The conditions noted are these: HUTS-21 LIBS mAb binding, at 6.7 µM, stronger effect = higher value, binding induced by LDV ligand.

Assay [8] is described as follows: superoxide lowering in aged yeast cells, pilot screen, validation compound set (AID 2706;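 active = superoxide response below 65% of plate, a cut near 3 SD across the whole screen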;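 also: yeast exposed to compound for one week at 30 degrees C before staining; 100% = mean of all compound wells on the same plate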). The conditions noted are these: S. cerevisiae aging, superoxide DHE fluorescence; at 10 µM; stronger effect = lower value.
The target of assay [9] is Beta-adrenergic receptor kinase 1 (Homo sapiens) (UniProt P25098). Description: GRK2 binders displacing RNA aptamer, biochemical, validation, human GRK2, bead flow cytometry (AID 488806;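 active = aptamer binding inhibition above 30%, about 3 SD of noise from non-fluorescent compounds; inactive = inhibition at or below 30%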). The conditions noted are these: bead-bound GRK2, FAM-aptamer displacement, at 10 µM, stronger effect = higher value.
In assay [10] the target is Beta-2 adrenergic receptor (Homo sapiens) (UniProt P07550). Description: beta2AR agonists driving receptor internalization, pilot screen, cell-based, FAP fluorogen, flow cytometry, validation set (AID 504459;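 active = percent response above 42, roughly 3 SD of non-fluorescent test compounds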;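 also: agonist-driven loss of surface beta2AR via internalization measured by FAP dye flow cytometry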). The conditions noted are these: Am2.2-beta2AR cells, FAP surface receptor flow cytometry; at 10 µM; stronger effect = higher value.
Assay [11] has as its target AP-2 complex subunit beta (Homo sapiens) (UniProt P63010). Description: inhibitors of arrestin peptide binding to AP2, pilot screen, biochemical, validation set, GST-AP2 beads, flow cytometry (AID 504541;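 active = inhibition above 54%, about 3 SD of non-fluorescent compounds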;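 also: AP2 carries R879A mutation and is captured from E. coli lysate; bead-bound FITC arrestin peptide fluorescence measuring arrestin peptide binding to AP2; 0% = DMSO wells and 100% = excess unlabeled arrestin peptide control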). The conditions noted are these: FITC arrestin peptide, at 10 µM, stronger effect = higher value, AP2 beta2 appendage fragment, R879A mutant.
Assay [12] can be described thus: yeast V-ATPase proton transport modulators, S. cerevisiae, pHLuorin, HTS validation (AID 504600; in the data active = response above about 15%;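 also: plate controls were DMSO for no effect and reference compound for full effect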). The conditions noted are these: S. cerevisiae pHLuorin cytosolic pH, at 10 µM, stronger effect = higher value.
Assay [13] has as its system anti-desmoglein-3 scFv antibody binding to human DSG3. Put plainly: inhibitors of anti-DSG3 scFv binding to DSG3, pilot screen, biochemical, validation compound set, bead-based, flow cytometry (AID 588368;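 active = binding below the plate cutoff, the plate median minus 3 SD, with a reading above zero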;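 also: signal is the median channel fluorescence of bead-bound GFP antibody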). The conditions noted are these: Protein G beads, DSG3-Fc, scFv-GFP binding, at 10 µM, stronger effect = lower value.
The nature of assay [14]: inhibitors of fungal efflux pumps CDR1, CDR2, MDR1, pilot screen, validation compound set, multiplex, phenotypic (AID 588506;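 active = efflux inhibition above 0.42, the validation set average plus 4 SD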;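 also: Nile Red retained in cells so higher fluorescence means more efflux inhibition; 0 = negative control wells and 1 = enniatin B 25 µM full block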). The conditions noted are these: S. cerevisiae pump-expressing triplex, Nile Red efflux flow cytometry; at 10 µM; stronger effect = higher value; the pumps come from Candida albicans.
The target of assay [15] is ATP-binding cassette sub-family B member 6 (Homo sapiens) (UniProt Q9NP58). Description: ABCB6 transporter inhibitors, pilot screen, K562-ABCB6 cells, flow cytometry, validation set (AID 588550;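 active = inhibition above the screen-wide mean plus 3 SD, about 51%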;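 also: 0% = DMSO wells and 100% = benzethonium chloride 70 µM positive control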). The conditions noted are these: K562-ABCB6 porphyrin accumulation, 1 h, at 10 µM, stronger effect = higher value.
Assay [16] is described as follows: promoters of myeloid differentiation in arrested cells, primary screen, cell-based, GFP/MAC1 double positive, flow cytometry, validation set (AID 588685).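 Also: compound exposure lasts four days before antibody staining and flow analysis; 0% = DMSO wells and 100% = 5 µM fulvestrant positive control.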 The conditions noted are these: ER-HoxA9 marrow cells, stronger effect = higher value, normalized: vehicle 0, fulvestrant 100.

Beta-2 adrenergic receptor (Homo sapiens), sequence (P07550 whole entry, looked up): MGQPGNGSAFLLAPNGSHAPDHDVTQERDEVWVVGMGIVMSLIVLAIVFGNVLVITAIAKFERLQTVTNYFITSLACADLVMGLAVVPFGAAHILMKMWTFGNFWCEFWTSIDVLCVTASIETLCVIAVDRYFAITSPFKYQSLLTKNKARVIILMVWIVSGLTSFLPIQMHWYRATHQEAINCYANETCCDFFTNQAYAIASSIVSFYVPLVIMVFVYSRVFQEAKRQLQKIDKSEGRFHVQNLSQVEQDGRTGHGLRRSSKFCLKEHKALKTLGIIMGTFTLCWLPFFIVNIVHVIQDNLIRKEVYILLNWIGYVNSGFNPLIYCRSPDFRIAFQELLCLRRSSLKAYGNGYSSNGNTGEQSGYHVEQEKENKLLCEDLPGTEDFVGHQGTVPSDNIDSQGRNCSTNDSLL
Integrin beta-1 (Homo sapiens) + Integrin alpha-4 (Homo sapiens), sequence (P05556 whole entry, looked up): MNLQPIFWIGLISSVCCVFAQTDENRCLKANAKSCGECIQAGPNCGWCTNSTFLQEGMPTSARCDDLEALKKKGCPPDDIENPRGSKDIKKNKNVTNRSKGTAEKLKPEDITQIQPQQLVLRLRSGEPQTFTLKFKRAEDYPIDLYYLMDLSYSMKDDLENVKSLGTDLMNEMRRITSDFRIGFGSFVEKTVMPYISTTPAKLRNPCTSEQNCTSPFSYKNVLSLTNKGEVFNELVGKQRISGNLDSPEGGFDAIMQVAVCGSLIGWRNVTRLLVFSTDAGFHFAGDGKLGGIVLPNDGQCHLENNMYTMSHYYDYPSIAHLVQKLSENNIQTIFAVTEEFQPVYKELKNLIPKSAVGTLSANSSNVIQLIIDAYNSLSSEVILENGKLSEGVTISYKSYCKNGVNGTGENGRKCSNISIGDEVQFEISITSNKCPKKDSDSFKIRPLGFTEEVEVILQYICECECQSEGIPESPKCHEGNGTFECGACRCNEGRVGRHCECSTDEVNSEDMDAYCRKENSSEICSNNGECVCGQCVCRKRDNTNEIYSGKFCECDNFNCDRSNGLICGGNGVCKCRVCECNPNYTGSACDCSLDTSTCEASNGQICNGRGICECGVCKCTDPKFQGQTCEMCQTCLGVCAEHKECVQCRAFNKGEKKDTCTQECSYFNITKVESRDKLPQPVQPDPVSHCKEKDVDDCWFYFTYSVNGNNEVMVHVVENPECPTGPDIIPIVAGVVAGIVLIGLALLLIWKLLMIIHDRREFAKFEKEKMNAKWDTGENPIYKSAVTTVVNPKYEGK
Integrin beta-1 (Homo sapiens) + Integrin alpha-4 (Homo sapiens), sequence (P13612 whole entry, looked up): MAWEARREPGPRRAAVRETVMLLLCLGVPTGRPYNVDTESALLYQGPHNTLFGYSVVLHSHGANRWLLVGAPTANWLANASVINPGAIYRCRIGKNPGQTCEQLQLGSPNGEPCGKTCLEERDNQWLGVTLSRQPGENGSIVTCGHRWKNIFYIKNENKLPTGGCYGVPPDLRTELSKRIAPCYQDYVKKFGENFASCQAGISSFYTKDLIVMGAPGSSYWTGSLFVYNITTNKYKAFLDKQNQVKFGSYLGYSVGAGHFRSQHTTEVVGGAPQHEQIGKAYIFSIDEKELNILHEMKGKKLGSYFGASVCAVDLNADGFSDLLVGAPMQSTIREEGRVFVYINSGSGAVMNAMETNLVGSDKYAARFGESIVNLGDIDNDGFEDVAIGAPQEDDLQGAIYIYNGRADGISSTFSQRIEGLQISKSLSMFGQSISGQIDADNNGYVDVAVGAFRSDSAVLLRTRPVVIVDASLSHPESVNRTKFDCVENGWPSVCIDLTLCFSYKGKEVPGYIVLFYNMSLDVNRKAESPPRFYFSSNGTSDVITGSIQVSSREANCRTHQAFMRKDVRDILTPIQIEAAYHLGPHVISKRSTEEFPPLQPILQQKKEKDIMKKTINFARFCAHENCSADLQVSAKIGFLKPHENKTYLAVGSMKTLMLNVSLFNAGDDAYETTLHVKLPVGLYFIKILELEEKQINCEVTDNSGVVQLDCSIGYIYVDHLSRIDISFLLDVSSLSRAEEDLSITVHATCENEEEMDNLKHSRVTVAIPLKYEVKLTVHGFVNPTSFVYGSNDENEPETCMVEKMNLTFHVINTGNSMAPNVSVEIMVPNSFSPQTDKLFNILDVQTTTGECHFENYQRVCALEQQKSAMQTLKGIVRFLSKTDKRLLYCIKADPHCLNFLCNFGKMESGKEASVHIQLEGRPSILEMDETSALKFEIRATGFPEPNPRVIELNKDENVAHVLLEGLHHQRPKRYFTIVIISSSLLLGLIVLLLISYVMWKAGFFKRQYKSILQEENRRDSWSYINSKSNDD
AP-2 complex subunit beta (Homo sapiens), sequence (P63010 whole entry, looked up, the tested form may be a part, one chain of several): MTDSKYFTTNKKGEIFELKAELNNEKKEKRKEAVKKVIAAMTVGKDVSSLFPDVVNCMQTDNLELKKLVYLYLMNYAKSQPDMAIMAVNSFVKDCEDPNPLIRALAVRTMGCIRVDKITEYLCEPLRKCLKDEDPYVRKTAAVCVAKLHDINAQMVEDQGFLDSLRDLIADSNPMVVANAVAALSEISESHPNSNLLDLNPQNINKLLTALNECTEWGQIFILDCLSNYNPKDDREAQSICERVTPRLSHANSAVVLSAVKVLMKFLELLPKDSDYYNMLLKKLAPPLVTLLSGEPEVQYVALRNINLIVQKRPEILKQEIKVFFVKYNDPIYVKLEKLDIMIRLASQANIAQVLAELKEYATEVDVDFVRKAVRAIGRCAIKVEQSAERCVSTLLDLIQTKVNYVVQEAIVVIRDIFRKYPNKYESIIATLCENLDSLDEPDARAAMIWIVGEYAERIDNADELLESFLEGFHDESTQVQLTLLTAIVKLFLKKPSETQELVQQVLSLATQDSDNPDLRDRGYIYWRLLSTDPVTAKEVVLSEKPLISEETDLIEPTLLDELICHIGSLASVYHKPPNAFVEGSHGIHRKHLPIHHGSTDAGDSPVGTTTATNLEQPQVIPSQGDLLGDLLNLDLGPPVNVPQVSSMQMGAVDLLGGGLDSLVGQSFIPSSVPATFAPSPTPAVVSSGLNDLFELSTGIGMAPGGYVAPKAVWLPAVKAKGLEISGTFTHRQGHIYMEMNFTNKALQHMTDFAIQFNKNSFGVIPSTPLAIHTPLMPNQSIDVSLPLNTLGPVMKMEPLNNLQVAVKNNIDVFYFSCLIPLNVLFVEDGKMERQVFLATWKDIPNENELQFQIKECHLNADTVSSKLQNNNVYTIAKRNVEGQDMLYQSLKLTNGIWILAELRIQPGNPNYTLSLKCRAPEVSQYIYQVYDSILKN
ATP-binding cassette sub-family B member 6 (Homo sapiens), sequence (Q9NP58 whole entry, looked up): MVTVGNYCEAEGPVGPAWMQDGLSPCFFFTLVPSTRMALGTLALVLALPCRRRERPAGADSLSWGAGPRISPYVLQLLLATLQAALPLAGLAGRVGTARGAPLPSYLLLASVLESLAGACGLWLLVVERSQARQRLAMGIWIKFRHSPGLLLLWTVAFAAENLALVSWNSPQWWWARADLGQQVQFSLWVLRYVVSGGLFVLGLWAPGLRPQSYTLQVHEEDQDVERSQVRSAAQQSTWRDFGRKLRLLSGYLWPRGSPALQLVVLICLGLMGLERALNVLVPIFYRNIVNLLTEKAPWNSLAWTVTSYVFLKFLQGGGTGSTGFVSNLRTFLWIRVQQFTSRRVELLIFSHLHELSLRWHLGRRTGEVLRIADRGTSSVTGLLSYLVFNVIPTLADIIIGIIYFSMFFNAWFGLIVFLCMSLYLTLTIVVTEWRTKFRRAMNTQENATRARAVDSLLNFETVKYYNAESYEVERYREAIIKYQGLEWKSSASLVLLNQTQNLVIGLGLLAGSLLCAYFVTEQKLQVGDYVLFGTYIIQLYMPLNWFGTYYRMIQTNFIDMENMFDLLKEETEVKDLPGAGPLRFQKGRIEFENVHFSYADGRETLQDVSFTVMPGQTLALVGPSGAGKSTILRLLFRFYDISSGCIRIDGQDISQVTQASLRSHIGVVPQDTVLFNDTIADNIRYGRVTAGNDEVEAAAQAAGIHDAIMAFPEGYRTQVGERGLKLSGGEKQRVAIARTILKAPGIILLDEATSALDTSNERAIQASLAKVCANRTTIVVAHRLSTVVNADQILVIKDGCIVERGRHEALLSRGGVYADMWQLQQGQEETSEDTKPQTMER
Beta-adrenergic receptor kinase 1 (Homo sapiens), sequence (P25098 whole entry, looked up): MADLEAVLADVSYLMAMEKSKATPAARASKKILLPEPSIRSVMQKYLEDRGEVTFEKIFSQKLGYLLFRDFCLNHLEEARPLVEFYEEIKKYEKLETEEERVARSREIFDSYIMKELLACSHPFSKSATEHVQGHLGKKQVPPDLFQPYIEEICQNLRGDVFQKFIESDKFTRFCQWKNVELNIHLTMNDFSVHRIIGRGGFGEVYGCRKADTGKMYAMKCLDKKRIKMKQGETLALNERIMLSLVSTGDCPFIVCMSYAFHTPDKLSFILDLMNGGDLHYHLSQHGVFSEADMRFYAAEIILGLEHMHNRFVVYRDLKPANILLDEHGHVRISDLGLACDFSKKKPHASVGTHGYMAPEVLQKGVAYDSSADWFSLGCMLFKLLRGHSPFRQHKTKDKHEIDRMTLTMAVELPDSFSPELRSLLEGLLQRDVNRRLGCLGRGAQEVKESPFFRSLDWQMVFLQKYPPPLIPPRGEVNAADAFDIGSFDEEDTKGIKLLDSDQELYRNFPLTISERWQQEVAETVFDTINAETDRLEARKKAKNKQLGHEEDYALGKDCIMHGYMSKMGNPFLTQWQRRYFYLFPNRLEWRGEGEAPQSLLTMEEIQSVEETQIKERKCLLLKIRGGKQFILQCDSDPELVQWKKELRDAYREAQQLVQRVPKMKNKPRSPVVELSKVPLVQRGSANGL

In the case of `O=C1OC(c2ccccc2)=C/C1=C/c1cccs1`, the percent of DMSO control GFP in [1] is 106% (inactive). The GFP response vs DMSO in [2] is 99.3% (inactive); in assay [4] it was 86.1% (inactive). For the same compound, the percent response of DMSO control in assay [3] is 105% (inactive). Further, in [5], the GFP response, % of DMSO was 97.3% (inactive). The same compound showed a double positive events in [6] of 64.9%. The vesicle binding response in assay [6] was 212% (inactive). The results for the inhibition in assay [7], in assay [11] and in assay [15] were -2.53% (inactive), 6.48% (inactive) and -5% (inactive), respectively. In addition, the superoxide response (% of plate) in assay [8] is 97.6% (inactive). Further, the aptamer binding inhibition in [9] is 1% (inactive). Moreover, the response in assay [10] is -7.02% (inactive); in assay [12], -2.38% (inactive). For the same compound, the binding (% of control) in assay [13] was 93.3% (inactive). In assay [14], the efflux inhibition (fraction of control) is -0.1 (inactive). Further, the differentiation response in assay [16] is 3.18% (inactive).
`CN=C(NC#N)NCCSCc1nc[nH]c1C`: in assay [1], the percent of DMSO control GFP was 102% (inactive). Also, the GFP response vs DMSO in assay [2] was 101% (inactive); in assay [4], 94.8% (inactive). Further, the percent response of DMSO control in assay [3] was 109% (inactive). Also, the GFP response, % of DMSO in assay [5] is 102% (inactive). In addition, the double positive events in assay [6] was 62.1%. Moreover, in assay [6], the vesicle binding response is 195% (inactive). Also, the results for the inhibition in [7], in [11] and in assay [15] were -14.5% (inactive), 5.55% (inactive) and 9% (inactive), respectively. Besides, in [8], the superoxide response (% of plate) is 104% (inactive). Besides, in assay [9], the aptamer binding inhibition was -1% (inactive). In addition, the response in assay [10] was 3.13% (inactive); in assay [12], 0.96% (inactive). In addition, in assay [13], the binding (% of control) was 103% (inactive). For the same compound, the efflux inhibition (fraction of control) in assay [14] was -0.44 (inactive). The differentiation response in assay [16] was -10.4% (inactive).
As for `COc1cc2cc(C(=O)O)[nH]c2c(OC)c1OC`, the percent of DMSO control GFP in assay [1] was 102% (inactive). Further, the GFP response vs DMSO in assay [2] and in assay [4] was 106% (inactive) each time. Besides, in assay [3], the percent response of DMSO control is 96.6% (inactive). Besides, in [5], the GFP response, % of DMSO is 99.5% (inactive). This compound also had a double positive events in [6] of 61%. Further, the vesicle binding response in assay [6] was 187% (inactive). The values for the inhibition in [7], in assay [11] and in [15] were -1.49% (inactive), -16.9% (inactive) and -4% (inactive), respectively. In addition, the superoxide response (% of plate) in assay [8] is 112% (inactive). Also, the aptamer binding inhibition in assay [9] was 0% (inactive). The response in [10] is -2.07% (inactive); in assay [12], -0.34% (inactive). For the same compound, the binding (% of control) in assay [13] was 98.7% (inactive). The efflux inhibition (fraction of control) in assay [14] was -0.32 (inactive). Moreover, the differentiation response in assay [16] was 8.06% (inactive).
Consider `COc1ccc2c(c1OC)C(=O)N1C2SC[C@H]1C(=O)NC1CC(C)(C)NC(C)(C)C1` (stereo not given in full), for which the percent of DMSO control GFP in assay [1] is 99.8% (inactive). Moreover, the GFP response vs DMSO in assay [2] is 133% (inactive); in [4] it was 84.7% (inactive). Further, in assay [3], the percent response of DMSO control was 111% (inactive). In addition, in [5], the GFP response, % of DMSO is 93.1% (inactive). The compound also came in with a double positive events in assay [6] of 48.3%. Also, in assay [6], the vesicle binding response was 17.2% (active). Further, the figures for the inhibition in assay [7], in assay [11] and in assay [15] were 1.61% (inactive), 39.2% (inactive) and 1% (inactive), respectively. In addition, in [8], the superoxide response (% of plate) was 91.6% (inactive). The aptamer binding inhibition in [9] was 6% (inactive). Moreover, the response in assay [10] was 3.43% (inactive); in assay [12] it was -0.76% (inactive). In addition, in [13], the binding (% of control) is 103% (inactive). The efflux inhibition (fraction of control) in assay [14] is 0.09 (inactive). Also, the differentiation response in assay [16] was 30.3% (inactive).
Turning to `Cc1occc(=O)c1O`, in [1], the percent of DMSO control GFP was 92.4% (inactive). The GFP response vs DMSO in assay [2] is 112% (inactive); in [4], 71% (inactive). The percent response of DMSO control in assay [3] is 110% (inactive). In addition, the GFP response, % of DMSO in assay [5] is 86.1% (inactive). Also, the double positive events in [6] worked out at 65.3%. Also, the vesicle binding response in assay [6] is 198% (inactive). In addition, the figures for the inhibition in assay [7], in assay [11] and in assay [15] were -5.18% (inactive), -5.01% (inactive) and 3% (inactive), respectively. For the same compound, the superoxide response (% of plate) in assay [8] was 100% (inactive). Moreover, in assay [9], the aptamer binding inhibition was 1% (inactive). Also, the response in assay [10] was -9.02% (inactive); in assay [12], -1.14% (inactive). The binding (% of control) in assay [13] is 98.1% (inactive). The efflux inhibition (fraction of control) in assay [14] is -0.06 (inactive). Also, the differentiation response in [16] is -4.91% (inactive).

Usually inhibition stands for the drop in the measured response relative to a control, in per cent.
